Results filed as inconclusive are left out. Activity calls are given as the source filed them. The call rests on the fitted dose curve; in most records, active means well fitted curve in the direction sought with a large enough effect; inconclusive means small, poorly fitted or top-dose-only effect, or another doubt; inactive means no such curve, though single readings can be large; an effect the other way counts as inactive or inconclusive.

Assay [1] in a line: qHTS of pediatric cancer cell lines to identify multiple opportunities for drug repurposing: Primary screen for DAOY cells (AID 1347090). Further: nearly all actives have a fitted effect of over 55% in size. Further: potency means the concentration at half of the fitted maximal effect. Put shortly: (§1)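 Cell viability, CellTiter-Glo luminescence; 500-1,000 cells/well, 8- or 11-point titration, 48 h compound exposure at 37 degrees C, 5% CO2. Controls: DMSO neutral, bortezomib 2.3 µM final as positive.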
Background: Quantitative high-throughput screening tests each substance at several concentrations.

Assay [2] in a line: qHTS of pediatric cancer cell lines to identify multiple opportunities for drug repurposing: Primary screen for A673 cells (AID 1347092). Further: nearly all actives have a fitted effect of over 45% in size. Further: potency means the concentration at half of the fitted maximal effect. In a few lines: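 48 h compound exposure, A673, 500-1,000 cells/well, 37 degrees C/5% CO2. MIPE: 11-point, 0.78 nM-46 µM; NPC: 8-point, 0.59 nM-46 µM (final). Readout CellTiter-Glo luminescence after 15 min RT.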
A short description of assay [3]: qHTS of pediatric cancer cell lines to identify multiple opportunities for drug repurposing: Primary screen for SK-N-MC cells (AID 1347093). Further: potency means the concentration at half of the fitted maximal effect. Put shortly: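 Metabolically active cells were quantified by ATP-dependent luminescence (CellTiter-Glo, 15 min at room temperature) following 48 h treatment. Cells had been plated at 500-1,000 per well and settled for 5 h beforehand.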

The nature of assay [4]: qHTS of pediatric cancer cell lines to identify multiple opportunities for drug repurposing: Primary screen for BT-37 cells (AID 1347094). Further: potency means the concentration at half of the fitted maximal effect. In a few lines: (§2)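 CRCs from 8- or 11-point titrations (lowest final 0.59 nM NPC, 0.78 nM MIPE). Cell viability: CellTiter-Glo after 48 h incubation, 15 min room-temperature development, luminescence imaging.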
Assay [5] in a line: qHTS of pediatric cancer cell lines to identify multiple opportunities for drug repurposing: Primary screen for NB-EBc1 cells (AID 1347095). Further: potency means the concentration at half of the fitted maximal effect. In a few lines:
as §2

Assay [6] is described as follows: qHTS of pediatric cancer cell lines to identify multiple opportunities for drug repurposing: Primary screen for U-2 OS cells (AID 1347096). Further: nearly all actives have a fitted effect of over 50% in size. In a few lines:
(§3)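 Cells (500-1,000/well) rested 5 h, then received compounds for 48 h; metabolically active cells were measured by CellTiter-Glo luminescence. Final concentrations spanned up to 46 µM (MIPE, 11-point) or 0.59 nM-46 µM (NPC, 8-point) in primary screens, 11-point in follow-ups.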

A short description of assay [7]: qHTS of pediatric cancer cell lines to identify multiple opportunities for drug repurposing: Primary screen for Saos-2 cells (AID 1347097). Further: nearly all actives have a fitted effect of over 40% in size. Further: potency means the concentration at half of the fitted maximal effect. In a few lines: as §2
The nature of assay [8]: qHTS of pediatric cancer cell lines to identify multiple opportunities for drug repurposing: Primary screen for SK-N-SH cells (AID 1347098). Further: nearly all actives have a fitted effect of over 65% in size. Further: potency means the concentration at half of the fitted maximal effect. In a few lines:
as §3

The nature of assay [9]: qHTS of pediatric cancer cell lines to identify multiple opportunities for drug repurposing: Primary screen for NB1643 cells (AID 1347099). Further: nearly all actives have a fitted effect of over 50% in size. Further: potency means the concentration at half of the fitted maximal effect. Put shortly:
as §2

A short description of assay [10]: qHTS of pediatric cancer cell lines to identify multiple opportunities for drug repurposing: Primary screen for LAN-5 cells (AID 1347100). Further: potency means the concentration at half of the fitted maximal effect. Put shortly: as §3
The nature of assay [11]: qHTS of pediatric cancer cell lines to identify multiple opportunities for drug repurposing: Primary screen for BT-12 cells (AID 1347101). Further: nearly all actives have a fitted effect of over 25% in size. Further: potency means the concentration at half of the fitted maximal effect. In a few lines: as §3
Assay [12] is described as follows: qHTS of pediatric cancer cell lines to identify multiple opportunities for drug repurposing: Primary screen for Rh18 cells (AID 1347102). Further: nearly all actives have a fitted effect of over 65% in size. Further: potency means the concentration at half of the fitted maximal effect. Put shortly: as §3
Assay [13] in a line: qHTS of pediatric cancer cell lines to identify multiple opportunities for drug repurposing: Primary screen for OHS-50 cells (AID 1347103). Further: nearly all actives have a fitted effect of over 40% in size. Further: potency means the concentration at half of the fitted maximal effect. Put shortly: as §3
Assay [14] in a line: qHTS of pediatric cancer cell lines to identify multiple opportunities for drug repurposing: Primary screen for RD cells (AID 1347104). Further: nearly all actives have a fitted effect of over 55% in size. Further: potency means the concentration at half of the fitted maximal effect. Put shortly: as §2
Assay [15] is described as follows: qHTS of pediatric cancer cell lines to identify multiple opportunities for drug repurposing: Primary screen for SJ-GBM2 cells (AID 1347091). Further: potency means the concentration at half of the fitted maximal effect. In a few lines: as §1

`COc1ccc2c(OCc3nnc4ccc(-c5ccccc5)nn34)ccnc2c1`: the Potency entry in assay [1], in assay [2], in assay [3], in assay [4], in assay [5] and in assay [6] was “inactive” in each case. Further, the Potency result in assay [7], in [8], in assay [9], in assay [10], in [11] and in assay [12] was “inactive” each time. Also, in [13], the Potency result was “inactive”.

In the case of `CCCn1c(=O)c2[nH]c(-c3cnn(Cc4cccc(C(F)(F)F)c4)c3)nc2n(CC)c1=O`, the Potency result in assay [1], in assay [6], in [8], in [9], in assay [10] and in [14] was “inactive” each time.

On to `COc1cc2ncnc(Nc3ccc(F)c(Cl)c3)c2cc1NC(=O)C=CCN1CCCCC1`, for which the Potency is 8.33 µM (active) in [15]; 18.7 µM (active) in assay [2]; 24.3 µM (active) in [4]; 26.4 µM (active) in assay [5]; 16.6 µM (active) in assay [7]; 14.8 µM (active) in assay [9]. The Potency in assay [10] was 14.8 µM (active); in assay [11], 24.3 µM (active); in [12] it was 18.7 µM (active); in [13], 7.69 µM (active).

As for `CC(=O)c1c(C)c2cnc(Nc3ccc(N4CCNCC4)cn3)nc2n(C2CCCC2)c1=O`, the Potency in [2] was 14.8 µM (active); in assay [4], 24.3 µM (active); in assay [7], 18.7 µM (active); in [8] it was 24.1 µM (active); in assay [9] it was 16.6 µM (active); in [12], 23.5 µM (active). For the same molecule, the Potency in [13] is 19.3 µM (active); in assay [14], 18.7 µM (active).

As to `Clc1ccc2ncc(-c3cccc(NC4CNC4)n3)n2c1`, the Potency in assay [15] was 11.8 µM (active); in assay [2], 4.69 µM (active); in assay [4] it was 17.2 µM (active); in assay [8], 3.41 µM (active); in assay [10], 16.6 µM (active); in [11], 8.63 µM (active). For the same molecule, the Potency result in [6], in assay [7] and in assay [12] was “inactive” in each case.

Regarding `COC(=O)C[C@](O)(CCCC(C)(C)O)C(=O)O[C@@H]1C(OC)=C[C@]23CCCN2CCc2cc4c(cc2[C@H]13)OCO4`, the Potency entry in [15], in assay [2], in assay [4], in assay [5], in assay [6] and in assay [8] was “inactive” in each case. For the same molecule, the Potency entry in assay [10], in [11], in [12], in assay [13] and in assay [14] was “inactive” each time. The Potency in assay [7] is 18.7 µM (active).

With `Cn1cc(-c2ccncc2)c(-c2ccc(OCc3ccc4ccccc4n3)cc2)n1`, the Potency in assay [1] was 4.69 µM (active); in assay [2], 3.72 µM (active); in assay [3], 9.35 µM (active); in [7] it was 11.8 µM (active); in assay [13], 3.06 µM (active). Besides, the Potency result in assay [6], in assay [8] and in assay [12] was “inactive” throughout.

In the case of `Cc1nc2ccc(CN(C)c3ccc(C(=O)N[C@@H](CCC(=O)O)C(=O)O)s3)cc2c(=O)[nH]1`, the Potency in [2] was 0.059 µM (active); in assay [3], 0.0105 µM (active); in assay [5] it was 0.0422 µM (active). The Potency entry in assay [6], in assay [9] and in assay [14] was “inactive” each time.

For the molecule `CCOC(=O)C1=C(C)NC2=C(C(=O)CC(C)(C)C2)C1c1ccc(-c2ccccc2)cc1` (centres undefined), the Potency was 4.69 µM (active) in assay [15]; 3.72 µM (active) in [2]; 3.85 µM (active) in assay [4]; 5.9 µM (active) in assay [5]; 3.32 µM (active) in assay [7]; 24.3 µM (active) in assay [11]. Besides, in [13], the Potency is 19.3 µM (active).

With `Cc1cc(Nc2cc(CN3CCOCC3)c3nc(C)c(Cc4ccc(Cl)cc4F)n3n2)n[nH]1`, the Potency in [1] is 23.5 µM (active); in [15] it was 23.5 µM (active); in assay [2], 5.9 µM (active); in assay [7], 5.9 µM (active); in assay [8], 6.81 µM (active); in assay [10], 0.469 µM (active). Moreover, the Potency in [12] is 13.2 µM (active); in assay [13] it was 27.3 µM (active); in assay [14], 20.9 µM (active). Further, the Potency result in assay [6] was “inactive”.
